Source: PubChem BioAssay
Sampled rows, rich in hits. Any-hit rate of the full collection: about 3.6%.
Pf apPOL inh: Pf-apPOL inhibitors, biochemical, fluorescence | Recombinant Pf-apPOL, molecular beacon fluorescence, 1.5 h | Plasmodium falciparum apicoplast DNA polymerase (apPOL) | hit rate 0.25% among 210,000 | inhibition, % at 10 µM | AID 1794808, 2022
mHTT-CaM PPI inh: mutant huntingtin-calmodulin interaction inhibitors – biochemical, AlphaScreen, primary screen. inhibition, % at 15 µM. P42858. AlphaScreen His-mHTT/GST-CaM binding, luminescence. hit rate 3.6% among 190,000. AID 1671202, 2021;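 also: 0% = both proteins with DMSO and 100% = one protein alone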
Target sequence (P42858 whole entry, looked up, stated change not applied): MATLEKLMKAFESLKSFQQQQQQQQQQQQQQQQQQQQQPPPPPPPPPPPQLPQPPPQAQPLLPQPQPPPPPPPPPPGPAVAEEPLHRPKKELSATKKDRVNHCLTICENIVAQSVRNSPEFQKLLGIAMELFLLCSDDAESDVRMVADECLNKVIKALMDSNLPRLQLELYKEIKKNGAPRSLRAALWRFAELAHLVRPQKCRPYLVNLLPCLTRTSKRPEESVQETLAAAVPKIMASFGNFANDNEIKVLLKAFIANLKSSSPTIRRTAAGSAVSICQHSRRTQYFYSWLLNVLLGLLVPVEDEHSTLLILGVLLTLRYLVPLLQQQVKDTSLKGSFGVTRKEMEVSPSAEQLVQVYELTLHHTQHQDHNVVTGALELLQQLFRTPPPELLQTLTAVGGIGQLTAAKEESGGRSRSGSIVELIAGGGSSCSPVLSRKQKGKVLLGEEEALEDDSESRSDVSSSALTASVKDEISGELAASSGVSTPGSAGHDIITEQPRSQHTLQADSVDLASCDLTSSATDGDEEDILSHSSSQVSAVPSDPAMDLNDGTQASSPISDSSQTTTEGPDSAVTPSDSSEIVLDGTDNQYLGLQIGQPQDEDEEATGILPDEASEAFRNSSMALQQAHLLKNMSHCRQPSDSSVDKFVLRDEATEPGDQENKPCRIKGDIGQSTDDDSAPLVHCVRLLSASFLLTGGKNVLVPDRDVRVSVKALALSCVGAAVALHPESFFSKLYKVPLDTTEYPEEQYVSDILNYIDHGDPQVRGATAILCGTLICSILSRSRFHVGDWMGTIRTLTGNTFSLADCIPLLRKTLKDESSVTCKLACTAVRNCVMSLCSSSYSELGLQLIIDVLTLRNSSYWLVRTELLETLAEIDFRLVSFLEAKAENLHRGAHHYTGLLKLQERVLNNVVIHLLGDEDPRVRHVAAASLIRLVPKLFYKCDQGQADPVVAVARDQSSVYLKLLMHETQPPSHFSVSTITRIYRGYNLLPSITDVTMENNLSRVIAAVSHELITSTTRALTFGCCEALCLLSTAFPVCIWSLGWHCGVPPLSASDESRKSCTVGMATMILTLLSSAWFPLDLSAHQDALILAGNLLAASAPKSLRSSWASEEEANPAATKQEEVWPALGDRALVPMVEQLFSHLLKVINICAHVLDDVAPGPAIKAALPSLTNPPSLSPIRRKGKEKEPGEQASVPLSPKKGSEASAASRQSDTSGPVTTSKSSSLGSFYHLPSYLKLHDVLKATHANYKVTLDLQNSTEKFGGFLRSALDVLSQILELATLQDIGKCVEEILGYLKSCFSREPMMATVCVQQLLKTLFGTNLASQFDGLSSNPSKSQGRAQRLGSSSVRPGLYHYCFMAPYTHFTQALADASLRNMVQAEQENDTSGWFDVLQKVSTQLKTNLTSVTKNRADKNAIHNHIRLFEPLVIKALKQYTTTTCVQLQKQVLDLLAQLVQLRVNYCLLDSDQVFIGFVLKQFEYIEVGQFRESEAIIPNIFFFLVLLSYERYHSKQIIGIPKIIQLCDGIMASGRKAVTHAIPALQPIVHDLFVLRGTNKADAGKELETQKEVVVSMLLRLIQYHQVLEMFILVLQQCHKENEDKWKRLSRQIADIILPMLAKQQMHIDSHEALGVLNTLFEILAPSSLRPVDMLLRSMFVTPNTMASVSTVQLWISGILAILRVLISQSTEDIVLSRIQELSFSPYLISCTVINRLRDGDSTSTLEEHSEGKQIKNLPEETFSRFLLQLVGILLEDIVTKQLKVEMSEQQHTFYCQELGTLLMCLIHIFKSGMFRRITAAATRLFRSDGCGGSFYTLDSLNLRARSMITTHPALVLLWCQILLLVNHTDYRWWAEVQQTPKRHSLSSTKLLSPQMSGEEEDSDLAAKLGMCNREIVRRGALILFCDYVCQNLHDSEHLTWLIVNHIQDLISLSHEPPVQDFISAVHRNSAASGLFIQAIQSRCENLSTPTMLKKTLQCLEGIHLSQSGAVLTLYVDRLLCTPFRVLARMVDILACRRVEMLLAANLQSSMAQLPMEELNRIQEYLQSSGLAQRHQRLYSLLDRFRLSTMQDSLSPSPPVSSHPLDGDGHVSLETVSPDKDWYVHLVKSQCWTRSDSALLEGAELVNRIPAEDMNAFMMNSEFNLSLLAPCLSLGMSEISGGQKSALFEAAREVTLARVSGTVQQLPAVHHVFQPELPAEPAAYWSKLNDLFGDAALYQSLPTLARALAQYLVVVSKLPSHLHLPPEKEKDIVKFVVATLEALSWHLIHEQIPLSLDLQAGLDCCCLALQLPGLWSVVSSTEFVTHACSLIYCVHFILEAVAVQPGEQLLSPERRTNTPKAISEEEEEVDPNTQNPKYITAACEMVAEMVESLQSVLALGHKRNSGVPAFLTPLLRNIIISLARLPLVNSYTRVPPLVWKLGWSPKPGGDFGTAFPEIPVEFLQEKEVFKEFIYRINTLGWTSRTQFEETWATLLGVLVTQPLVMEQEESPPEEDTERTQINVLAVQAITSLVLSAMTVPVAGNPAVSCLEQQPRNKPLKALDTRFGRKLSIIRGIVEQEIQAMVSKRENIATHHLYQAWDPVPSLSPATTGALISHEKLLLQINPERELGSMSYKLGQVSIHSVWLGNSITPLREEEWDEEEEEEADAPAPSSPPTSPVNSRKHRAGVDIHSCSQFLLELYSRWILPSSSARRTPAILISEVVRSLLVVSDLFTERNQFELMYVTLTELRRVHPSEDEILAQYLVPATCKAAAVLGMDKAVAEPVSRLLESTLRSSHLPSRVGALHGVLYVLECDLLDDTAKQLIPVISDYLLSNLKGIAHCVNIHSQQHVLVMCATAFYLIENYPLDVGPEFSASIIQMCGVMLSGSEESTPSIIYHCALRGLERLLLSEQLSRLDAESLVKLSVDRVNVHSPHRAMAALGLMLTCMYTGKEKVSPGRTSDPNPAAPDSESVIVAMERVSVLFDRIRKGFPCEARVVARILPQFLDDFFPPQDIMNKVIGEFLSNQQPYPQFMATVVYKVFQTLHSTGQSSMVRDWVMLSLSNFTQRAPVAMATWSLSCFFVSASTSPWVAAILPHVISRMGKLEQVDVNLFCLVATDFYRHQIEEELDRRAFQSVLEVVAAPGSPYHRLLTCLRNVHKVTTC
The depositor's hits bear a star. Rule as the data show it: active = inhibition above about 50%; inactive = the rest.

`COc1cccc2cc(C(N)=O)c(=Nc3ccc(O)cc3)oc12` gave Pf apPOL inh -4.5 and mHTT-CaM PPI inh 99.0*.
COc1ccc(C)cc1NC(=O)N1CCCC1c1ccccc1Cl (stereo not drawn) was read as Pf apPOL inh -0.9 and mHTT-CaM PPI inh -1.7.
O=C(NCCCN1CCOCC1)c1ccnc(N2CCNC(c3ccccc3)C2)c1 (stereo not drawn) was read as Pf apPOL inh 4.3 and mHTT-CaM PPI inh -3.5.
Screening CC(C)(C)n1nc2c(c1NC(=O)c1c(F)cccc1Cl)CSC2 returned Pf apPOL inh 0.1 and mHTT-CaM PPI inh 26.0.
`Cn1c(=O)[nH]c(=O)c2c1nc(SCC(=O)O)n2CC(N)=O` gave Pf apPOL inh 1.9 and mHTT-CaM PPI inh 0.2.
Screening O=C(C1CC1)N1CCc2sc(S(=O)(=O)NCc3ccco3)cc2C1 returned Pf apPOL inh -3.0 and mHTT-CaM PPI inh -0.1.
CC(=O)N(C)c1ccc(NC(=O)CN2C(=O)c3ccccc3C2=O)cc1 was read as Pf apPOL inh -1.1 and mHTT-CaM PPI inh -5.0.
C=CCSc1nnc2c(n1)OC(c1cc3c(cc1[N+](=O)[O-])OCO3)Nc1ccccc1-2 (stereo not drawn) was read as Pf apPOL inh 0.3 and mHTT-CaM PPI inh 93.1*.
For O=C(CSc1n[nH]c(-c2ccccc2)n1)Nc1ccccc1[N+](=O)[O-] the results were Pf apPOL inh -0.9 and mHTT-CaM PPI inh 12.0.
For CCCN=Cc1c(CCC)[nH]n(-c2nc3ccccc3s2)c1=O the results were Pf apPOL inh -6.6 and mHTT-CaM PPI inh 3.0.
`COCCNC(=O)c1cc(Sc2ccc(Cl)cc2)nc2ccccc12` gave Pf apPOL inh -3.1 and mHTT-CaM PPI inh 5.0.
For O=C(CSc1ccc(-c2cccc([N+](=O)[O-])c2)nn1)Nc1ccc(F)c(F)c1 the results were Pf apPOL inh 0.5 and mHTT-CaM PPI inh -3.3.
`COc1ccccc1CNc1ccc2c(c1)ncn2C1CCCCC1` gave Pf apPOL inh -4.0 and mHTT-CaM PPI inh 55.0*.
For CN1CCN(C(=O)c2cnc(-c3ccccc3)nc2N(C)Cc2ccccc2)CC1 the results were Pf apPOL inh -8.0 and mHTT-CaM PPI inh 67.7*.
Screening CC1(C)c2ccccc2N2CCC(=O)NC21C=Cc1cccs1 (stereo not drawn) returned Pf apPOL inh -8.9.
CCOc1cc(/C=C(\C#N)c2nc3ccc(C)cc3[nH]2)cc(Cl)c1O was read as Pf apPOL inh -2.8 and mHTT-CaM PPI inh 84.0*.
`CCOC(=O)CC1(NC(=O)N2CCCC2c2ccc(C)cc2)CCCCC1` (stereo not drawn) gave Pf apPOL inh -2.3 and mHTT-CaM PPI inh 10.6.
`O=C(c1ccccc1F)N1CCN(C2=NN=C(c3ccccc3)CS2)CC1` gave Pf apPOL inh -6.6 and mHTT-CaM PPI inh 92.5*.
Screening Oc1ccc(Br)cc1C=Nc1c(-c2ccco2)nc2ccccn12 returned Pf apPOL inh -5.1 and mHTT-CaM PPI inh 62.0*.
Screening CC(CCC(=O)N=Nc1c(O)[nH]c2c(Cl)cc(Cl)cc12)C1CCC2C3C(O)CC4CC(O)CCC4(C)C3CCC12C (stereo not drawn) returned Pf apPOL inh 0.1 and mHTT-CaM PPI inh 66.9*.
`COc1cc(/C=C(\C#N)c2nc3ccccc3[nH]2)cc(OC)c1O` gave Pf apPOL inh -1.3 and mHTT-CaM PPI inh 43.0.
Screening O=[N+]([O-])c1ccccc1-c1ccc(CN2CCN(c3ccccc3F)CC2)o1 returned Pf apPOL inh -3.7 and mHTT-CaM PPI inh 23.1.
`CCOC(=O)N1CCN(C(=O)c2ccc3nc(-c4ccco4)c(-c4ccco4)nc3c2)CC1` gave Pf apPOL inh 1.1 and mHTT-CaM PPI inh -2.9.
`COc1ccccc1NC(=O)N1CCN(c2ccccc2OC)CC1` gave Pf apPOL inh -29.8 and mHTT-CaM PPI inh -0.8.
`CC(C)c1ccc(CNC(=O)c2nc3cccnc3n(C)c2=O)cc1` gave Pf apPOL inh 0.3 and mHTT-CaM PPI inh 62.3*.
`COc1cc(/C=C2\NC(=O)NC2=O)cc(Br)c1OCc1cccc(C(=O)O)c1` gave Pf apPOL inh -2.2 and mHTT-CaM PPI inh 5.0.
For CCN(C)c1ccc(/C=C2/C(=O)N(c3ccc(Cl)c(Cl)c3)N=C2C)cc1 the results were Pf apPOL inh -4.9 and mHTT-CaM PPI inh 61.0*.
For O=C1CSC(c2cc3c(cc2[N+](=O)[O-])OCO3)N1c1ccccc1F (stereo not drawn) the results were Pf apPOL inh -2.5 and mHTT-CaM PPI inh 16.0.
For COc1ccc(CNC(=O)CN(C)S(=O)(=O)c2ccc3[nH]c4c(c3c2)CCCC4)cc1 the results were Pf apPOL inh -2.4 and mHTT-CaM PPI inh 31.7.
For Cc1ccccc1C(=O)Nc1cccc(NC(=O)c2sc3ccccc3c2Cl)c1 the results were Pf apPOL inh -7.5 and mHTT-CaM PPI inh -0.4.
Screening COc1ccc(C2C(C#N)=C(N)Oc3cc(C)oc(=O)c32)cc1OCc1ccccc1 (stereo not drawn) returned Pf apPOL inh -6.3 and mHTT-CaM PPI inh 23.0.
`O=C(c1ccccc1)c1cc(F)c(N2CCOCC2)cc1Cl` gave Pf apPOL inh 16.1 and mHTT-CaM PPI inh -15.0.
CCOc1ccc(CCNC(=O)c2sc3nc(C)cc(COC)c3c2N)cc1OCC was read as Pf apPOL inh -7.0 and mHTT-CaM PPI inh 0.0.
`Cc1cc(O)c(C(C)(C)C)cc1Sc1cc(C(C)(C)C)c(O)cc1C` gave mHTT-CaM PPI inh 100.3*.
COCCn1cc2c3c(cccc31)CN(C(=O)c1ccc(F)c(Cl)c1)CC2 was read as Pf apPOL inh -4.7 and mHTT-CaM PPI inh 28.9.
Screening CN(C)c1ccc(NC(=O)CCC2CCCCC2)cc1 returned Pf apPOL inh -2.5 and mHTT-CaM PPI inh 63.1*.
Screening OC(CN1CCN(C/C=C/c2ccccc2)CC1)Cn1c2ccccc2c2ccccc21 (stereo not drawn) returned Pf apPOL inh 2.1 and mHTT-CaM PPI inh 99.8*.
Screening O=C(CN1CCc2ccccc2C1C(=O)N1CCCC1)N1CCN(C2CCCCC2)CC1 (stereo not drawn) returned Pf apPOL inh 0.5 and mHTT-CaM PPI inh 9.3.
`CC(C)(C)C(=O)NC(Nc1ccc([N+](=O)[O-])cc1)C(Cl)(Cl)Cl` (stereo not drawn) gave Pf apPOL inh 16.1 and mHTT-CaM PPI inh 12.0.
For CC(C)CN1CCn2cc(C(=O)N3CCN(c4ccccc4F)CC3)nc2C1 the results were Pf apPOL inh -8.6 and mHTT-CaM PPI inh 37.8.
For Cc1ccc([N+](=O)[O-])cc1NS(=O)(=O)c1cccc(C(=O)Nc2cccc(C(=O)O)c2)c1 the results were Pf apPOL inh 6.1 and mHTT-CaM PPI inh 10.3.
COC(=O)c1cnc2nc(C)ccc2c1Nc1ccc(Br)cc1C was read as Pf apPOL inh -14.7 and mHTT-CaM PPI inh 93.9*.
Cc1ccc(-c2c(C(=O)Nc3ccc(N(C)C)cc3)oc(=O)c3ccccc23)cc1 was read as Pf apPOL inh -7.0 and mHTT-CaM PPI inh 19.0.
For CCCn1cc2c3c(cccc31)CN(C(=O)c1ccsc1)CC2 the results were Pf apPOL inh 5.4 and mHTT-CaM PPI inh 39.2.
For O=C(N=S1CCC2(C1)OCCO2)c1cc(C(F)(F)F)cc(C(F)(F)F)c1 (stereo not drawn) the results were Pf apPOL inh 75.0*.
`CCn1c(N2CCC(C(=O)Nc3ccc(OC)c(OC)c3)CC2)cc(=O)n(C)c1=O` gave Pf apPOL inh -1.3 and mHTT-CaM PPI inh 61.8*.
COc1ccc(-c2nc3c(c(=O)[nH]2)CCN(C(=O)c2ccc(C)nc2)C3)cc1 was read as Pf apPOL inh 3.3 and mHTT-CaM PPI inh -1.3.
